Reference: PubChem BioAssay AID504599 (National Center for Advancing Translational Sciences (NCATS), 2011)
The source made the active and inactive calls. Calls come from the whole dose curve; as a rule, active = well fitted inhibition curve with a large enough effect; inconclusive = small, poorly fitted or top-dose-only effect; inactive = flat fitted curve, though single readings scatter.

Assay: Quantitative high throughput screen for delayed death inhibitors of the malarial parasite plastid, 96 hour incubation.
Conditions: P. falciparum luciferase growth
Excerpt: NIH Molecular Libraries Probe Production Network [MLPCN] NIH Chemical Genomics Center [NCGC] MLPCN Grant: R21 NS059500 Assay Provider: David Fidock and Eric Ekland, Columbia University The goal of this screen is to discover new antimalarial compounds that act by inhibiting the development of the apicoplast in the malarial parasite Plasmodium falciparum. The biochemical processes that make this organelle essential for erythrocytic stage parasites are not well understood. However, antibiotics, such as azithromycin and tetracycline, which target the apicoplast translational machinery, have a potent antimalarial effect. […] We have developed a cell-based assay that measures parasite growth based on the expression of an integrated copy of a firefly luciferase reporter. […] Growth inhibition is detected by a decrease in luciferase activity
Four microliters of culture medium (RPMI 1640 with 0.5% w/v Albumax (GIBCO), 24 mM sodium bicarbonate and 10 ug/mL gentamycin) were dispensed by a Multi-drop Combi into white solid 1536-well plates (Grenier) and 23 nL compound was added by a pin tool. […] Two microliters of luciferase detection reagent was added and luminescence was detected by a ViewLux (PerkinElmer) reader

Row | SMILES | Potency
1 | COc1ccc(COC[C@H](C)N2C[C@@H](C)[C@H](CN(C)S(=O)(=O)c3ccc(F)cc3)OCCCC[C@H](C)Oc3ccc(NC(=O)Nc4ccccc4)cc3C2=O)cc1 | 0.0025 µM (active)
2 | COCCOC(=O)N(C)C[C@@H]1OCCCC[C@H](C)Oc2ccc(NC(=O)Nc3ccccc3)cc2C(=O)N([C@@H](C)CO)C[C@H]1C | 17.9 µM (active)
